Measurements reported in PubChem BioAssay (NCATS).
Inconclusive results are not listed. Activity calls are given as the source filed them. Unless noted, the call rests on the fitted dose curve; in most records, active means well fitted curve in the direction sought with a large enough effect; inconclusive means small, poorly fitted or top-dose-only effect, or another doubt; inactive means no such curve, though single readings can be large; an effect the other way counts as inactive or inconclusive.

Legend:
[1] = qHTS for Inhibitors of Plasmodium falciparum (DD2) proliferation (AID 504314);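 further: parasite DNA measured by SYBR Green fluorescence after red cell lysis; plate controls were DMSO vehicle for no effect and artemisinin wells for full effect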; details: P. falciparum Dd2 in erythrocytes, SYBR Green growth, 72 h; series mostly up to 6.11 µM
How it was run: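 SYBR Green growth assay: 72 h compound exposure of infected red cells (2.5% hematocrit, 0.3% parasitemia), then lysis and overnight dye staining, fluorescence 485/535 nm. Values scaled between DMSO and 0.29 uM artemisinin controls.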

[2] = qHTS for Inhibitors of Plasmodium falciparum (GB4) proliferation (AID 504315);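 further: 0% = DMSO vehicle and -100% = 0.29 µM artemisinin control; nearly all actives have a fitted effect of over 50% in size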; details: P. falciparum GB4 in erythrocytes, SYBR Green DNA, 72 h; series mostly up to 6.7 µM
How it was run: (§1)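 Parasite growth measured as SYBR Green DNA fluorescence (ex 485, em 535 nm) after overnight lysis following 72 h culture at 37 °C, 0.3% parasitemia, 2.5% hematocrit. Values normalized against DMSO and 0.29 uM artemisinin controls, with plate-stack correction.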

[3] = qHTS for Inhibitors of Plasmodium falciparum (7G8) proliferation (AID 504316);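 further: 0% = DMSO vehicle and -100% = 0.29 µM artemisinin full kill; nearly all actives have a fitted effect of over 65% in size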; details: P. falciparum 7G8 in erythrocytes, SYBR Green DNA, 72 h; series mostly up to 6.7 µM
How it was run: as §1

[4] = qHTS for Inhibitors of Plasmodium falciparum (HB3) proliferation (AID 504318);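 further: 0% = DMSO vehicle and -100% = artemisinin control; nearly all actives have a fitted effect of over 60% in size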; details: P. falciparum HB3 in erythrocytes, SYBR Green DNA, 72 h; series mostly up to 7.21 µM
How it was run: as §1

[5] = qHTS for Inhibitors of Plasmodium falciparum (CP250) proliferation (AID 504320);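 further: plate controls were DMSO vehicle for no effect and 0.29 µM artemisinin control for full effect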; details: P. falciparum CP250 in erythrocytes, SYBR Green DNA, 72 h; series mostly up to 6.7 µM
How it was run: as §1

[6] = NFAT Signaling Pathway (AID 444; active means well fitted curve in either direction with a large enough effect, not every such curve was filed as active;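 further: carbachol stimulus at about its EC50 of 1 µM final; on the % scale 0 is the no-effect control and ±100 the full control effect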); details: Jurkat NFAT-bla M1, carbachol, beta-lactamase ratio, 5 h; at 38 µM (top of the series)
How it was run: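 Jurkat cells with NFAT-driven β-lactamase reporter and co-expressed M1 receptor, stimulated with carbachol (final 1 uM, ~EC50), compound titration, 5 h at 37 °C. CCF4 loaded 1 h at RT; 460/530 nm ratio gave %activity and AC50.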

[7] = Stat Signaling Pathway (AID 446; active means well fitted curve in either direction with a large enough effect, not every such curve was filed as active;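 further: ME-180 cervical cancer cells given 40 pM IL-6 alongside compound; SIE-controlled beta-lactamase reporter measured as 460/530 nm FRET emission ratio; on the % scale 0 is the no-effect control and ±100 the full control effect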); details: ME-180 (cervical carcinoma) SIE beta-lactamase reporter, IL-6 stimulated, 5 h; series mostly up to 38 µM
How it was run: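 FRET read-out (405 nm excitation, 460/530 nm emission) of a beta-lactamase reporter under a STAT-inducible element in ME-180 cervical carcinoma cells. Cells with compound receive 40 pM IL-6 for 5 h. Values are normalised to AC90 stimulation and AC90 JAK-inhibitor controls.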

[8] = target: Glucocorticoid receptor (Homo sapiens) (UniProt P04150); assay: GR-GFP Redistribution (AID 450;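 active means compounds whose dose series gives a full or clear partial fitted curve of increased nuclear translocation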; further: potency means the concentration at half of the fitted maximal effect); details: U2OS GR-GFP nuclear translocation, laser cytometry, 2 h
Sequence of Glucocorticoid receptor (Homo sapiens) (P04150 whole entry, looked up): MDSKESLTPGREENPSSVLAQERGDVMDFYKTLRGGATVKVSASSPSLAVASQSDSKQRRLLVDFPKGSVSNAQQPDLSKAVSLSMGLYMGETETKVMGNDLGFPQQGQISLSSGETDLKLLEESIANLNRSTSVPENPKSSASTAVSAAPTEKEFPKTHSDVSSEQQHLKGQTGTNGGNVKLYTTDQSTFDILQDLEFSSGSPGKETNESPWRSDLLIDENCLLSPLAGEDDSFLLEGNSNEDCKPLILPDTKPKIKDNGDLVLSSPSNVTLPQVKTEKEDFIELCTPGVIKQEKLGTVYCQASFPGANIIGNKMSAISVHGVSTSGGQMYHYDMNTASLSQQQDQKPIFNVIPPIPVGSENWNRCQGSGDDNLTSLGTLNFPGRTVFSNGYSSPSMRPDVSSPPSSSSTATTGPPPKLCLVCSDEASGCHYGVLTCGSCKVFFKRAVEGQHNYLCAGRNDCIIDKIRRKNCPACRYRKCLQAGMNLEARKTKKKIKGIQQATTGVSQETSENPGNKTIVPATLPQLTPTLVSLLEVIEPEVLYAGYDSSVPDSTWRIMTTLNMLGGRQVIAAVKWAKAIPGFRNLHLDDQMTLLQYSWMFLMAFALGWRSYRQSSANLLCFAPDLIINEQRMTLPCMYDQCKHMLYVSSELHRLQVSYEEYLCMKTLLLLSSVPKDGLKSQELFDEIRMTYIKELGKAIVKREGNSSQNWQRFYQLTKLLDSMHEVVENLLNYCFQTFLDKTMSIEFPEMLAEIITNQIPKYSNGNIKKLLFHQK

[9] = target: Mitogen-activated protein kinase 10 (Mus musculus) (UniProt Q61831); assay: JNK3 AlphaScreen Assay (AID 530; active means well fitted curve in either direction with a large enough effect, not every such curve was filed as active;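 further: kinase came from lysate of stimulated human HepG2 cells; signal reports phosphorylation of biotinylated GST-cJun 1-79 at Ser73 with 10 µM ATP; on the % scale 0 is the no-effect control and ±100 the full control effect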); details: JNK3 lysate, c-Jun phosphorylation; series mostly up to 57.1 µM
How it was run: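 Activity was read by AlphaScreen after JNK3-containing HepG2 lysate (cytokine pre-activated) phosphorylated biotinylated GST-cJun with 10 uM ATP at room temperature. Phospho-Ser73 cJun antibody with Protein-A acceptor beads provided detection.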

[10] = target: 3',5'-cyclic-AMP phosphodiesterase 4B (Homo sapiens) (UniProt Q07343); assay: qHTS Assay for Inhibitors of PDE-IV (AID 607; active means well fitted activation curve with a large enough effect in the main read-out, with a control signal flat, not every such curve was filed as active; further: % of control where 0% means no effect); details: HEK293 ACTOne CNG channel cells, membrane potential fluorescence; series mostly up to 22.9 µM
Sequence of 3',5'-cyclic-AMP phosphodiesterase 4B (Homo sapiens) (Q07343 whole entry, looked up): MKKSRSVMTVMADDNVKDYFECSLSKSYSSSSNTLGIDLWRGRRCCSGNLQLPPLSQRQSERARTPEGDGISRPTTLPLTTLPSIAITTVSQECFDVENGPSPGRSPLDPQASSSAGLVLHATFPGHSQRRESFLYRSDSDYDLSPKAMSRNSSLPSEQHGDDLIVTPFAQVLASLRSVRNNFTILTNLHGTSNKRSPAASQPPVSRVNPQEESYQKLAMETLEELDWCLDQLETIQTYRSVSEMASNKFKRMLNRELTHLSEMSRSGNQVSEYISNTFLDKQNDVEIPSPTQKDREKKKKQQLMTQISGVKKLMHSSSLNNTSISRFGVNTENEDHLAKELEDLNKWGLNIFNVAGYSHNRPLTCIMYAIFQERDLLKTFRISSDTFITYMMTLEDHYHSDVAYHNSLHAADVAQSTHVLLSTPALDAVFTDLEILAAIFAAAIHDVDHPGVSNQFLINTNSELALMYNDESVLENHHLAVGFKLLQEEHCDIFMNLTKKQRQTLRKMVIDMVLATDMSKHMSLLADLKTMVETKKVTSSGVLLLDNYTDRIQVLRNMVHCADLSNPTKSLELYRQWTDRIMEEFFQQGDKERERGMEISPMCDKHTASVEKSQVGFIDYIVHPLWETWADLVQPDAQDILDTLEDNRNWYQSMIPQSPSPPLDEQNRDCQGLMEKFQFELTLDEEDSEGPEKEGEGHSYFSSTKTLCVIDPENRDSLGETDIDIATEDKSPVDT
How it was run: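 Cell-based read-out of cAMP via a modified cyclic nucleotide-gated channel and membrane potential dye (535/590 nm) in HEK293 cells expressing PDE4 endogenously. Compounds tested up to 22.9 uM final; 100 uM RO 20-1724 reference.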

[11] = target: Guanine nucleotide-binding protein G(i) subunit alpha-1 (Homo sapiens) (UniProt P63096); assay: qHTS Assay for Inhibitors of RGS12 GoLoco Motif Activity (Green Fluorophore) (AID 879); details: Galphai1/FITC-RGS12 GoLoco peptide, fluorescence polarization; series mostly up to 57.1 µM;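 further: 0% = labeled peptide with Gαi1 and full inhibition = labeled peptide alone without protein; negative values mean loss of peptide binding seen as reduced polarization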
Sequence of Guanine nucleotide-binding protein G(i) subunit alpha-1 (Homo sapiens) (P63096 whole entry, looked up): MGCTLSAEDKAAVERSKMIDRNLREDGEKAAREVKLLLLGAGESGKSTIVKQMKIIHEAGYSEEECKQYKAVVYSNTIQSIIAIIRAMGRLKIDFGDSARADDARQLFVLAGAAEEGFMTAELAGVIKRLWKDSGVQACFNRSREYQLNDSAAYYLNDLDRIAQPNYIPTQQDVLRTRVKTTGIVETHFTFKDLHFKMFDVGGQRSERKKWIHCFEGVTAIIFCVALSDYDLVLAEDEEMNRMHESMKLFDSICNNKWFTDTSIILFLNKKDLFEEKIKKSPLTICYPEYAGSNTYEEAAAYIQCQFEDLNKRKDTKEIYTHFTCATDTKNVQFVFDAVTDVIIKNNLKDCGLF
How it was run: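 A drop in FITC polarization marked displacement of the FITC-tagged RGS12 GoLoco peptide (10 nM) from Gαi1 (50 nM). Compounds were incubated 10 min at room temperature in Tris pH 7.5 buffer containing 150 mM NaCl, 0.1 mM GDP and 0.05% NP40; unlabeled peptide titration served as control.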

[12] = target: Cytochrome P450 2C9 (Homo sapiens) (UniProt P11712); assay: qHTS Assay for Inhibitors and Substrates of Cytochrome P450 2C9 (AID 883); details: recombinant CYP2C9, luciferin-H luminescence, 60 min; series mostly up to 57.1 µM; further: on the % scale 0 is the no-effect control and ±100 the full control effect; nearly all actives have a fitted effect of over 60% in size
Sequence of Cytochrome P450 2C9 (Homo sapiens) (P11712 whole entry, looked up): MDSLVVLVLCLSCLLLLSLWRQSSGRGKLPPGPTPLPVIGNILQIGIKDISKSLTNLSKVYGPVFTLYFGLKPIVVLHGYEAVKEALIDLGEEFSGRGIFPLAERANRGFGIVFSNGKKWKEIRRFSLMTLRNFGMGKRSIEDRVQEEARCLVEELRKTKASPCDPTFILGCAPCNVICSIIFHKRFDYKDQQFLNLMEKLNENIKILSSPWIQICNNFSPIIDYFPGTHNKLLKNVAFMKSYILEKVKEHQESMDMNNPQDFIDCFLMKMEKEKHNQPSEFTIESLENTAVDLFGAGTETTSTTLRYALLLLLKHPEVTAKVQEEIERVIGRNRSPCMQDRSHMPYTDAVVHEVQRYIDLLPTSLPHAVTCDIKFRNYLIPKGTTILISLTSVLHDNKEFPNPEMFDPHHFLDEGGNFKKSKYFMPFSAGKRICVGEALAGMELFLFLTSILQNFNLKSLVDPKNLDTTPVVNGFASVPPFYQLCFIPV
How it was run: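 Signal: luciferase luminescence reporting luciferin produced by CYP2C9. Conditions: 10nM enzyme, Luciferin-H 100uM at KM, 25mM KPO4, 37C, 60 min NADPH-driven reaction. Reference: 57uM sulphaphenazole as 100% inhibition.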

[13] = target: Cytochrome P450 3A4 (Homo sapiens) (UniProt P08684); assay: qHTS Assay for Inhibitors and Substrates of Cytochrome P450 3A4 (AID 884); details: recombinant CYP3A4, Luciferin-PPXE luminescence; series mostly up to 57.1 µM; further: on the % scale 0 is the no-effect control and ±100 the full control effect; nearly all actives have a fitted effect of over 50% in size
How it was run: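 Luminescent readout of luciferin produced by CYP3A4 (20 nM) dealkylation of Luciferin-PPXE, 25 uM (its KM). NADPH-driven reaction ran 60 min at RT after 10 min compound preincubation; data scaled to 57 uM ketoconazole as 100% inhibition.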

[14] = target: Cytochrome P450 2D6 (Homo sapiens) (UniProt P10635); assay: qHTS Assay for Inhibitors and Substrates of Cytochrome P450 2D6 (AID 891); details: recombinant CYP2D6, luciferin-ME EGE luminescence; series mostly up to 57.1 µM;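 further: luciferin methyl ether substrate demethylated by CYP2D6 with NADPH regeneration; on the % scale 0 is the no-effect control and ±100 the full control effect; nearly all actives have a fitted effect of over 60% in size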
Sequence of Cytochrome P450 2D6 (Homo sapiens) (P10635 whole entry, looked up): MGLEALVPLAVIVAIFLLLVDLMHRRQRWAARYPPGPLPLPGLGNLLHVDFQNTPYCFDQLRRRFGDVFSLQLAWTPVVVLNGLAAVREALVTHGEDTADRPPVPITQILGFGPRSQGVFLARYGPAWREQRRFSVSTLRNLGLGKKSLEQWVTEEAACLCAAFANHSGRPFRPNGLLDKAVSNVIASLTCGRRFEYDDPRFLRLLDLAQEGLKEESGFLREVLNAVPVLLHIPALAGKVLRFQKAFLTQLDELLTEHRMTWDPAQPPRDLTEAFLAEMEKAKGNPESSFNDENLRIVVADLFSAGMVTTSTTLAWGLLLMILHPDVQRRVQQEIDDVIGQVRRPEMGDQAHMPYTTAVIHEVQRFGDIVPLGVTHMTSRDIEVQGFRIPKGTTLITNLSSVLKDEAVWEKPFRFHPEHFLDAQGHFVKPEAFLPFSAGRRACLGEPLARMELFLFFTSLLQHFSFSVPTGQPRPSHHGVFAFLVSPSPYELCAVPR
How it was run: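 Luminescent read-out of luciferin formed by 5 nM human CYP2D6 demethylating 30 uM Luciferin-ME EGE (Km level) over 60 min at room temperature after NADPH regeneration addition. Data normalized to full inhibition by 1.43 uM quinidine.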

[15] = target: Cytochrome P450 2C19 (Homo sapiens) (UniProt P33261); assay: qHTS Assay for Inhibitors and Substrates of Cytochrome P450 2C19 (AID 899); details: recombinant CYP2C19, luciferin-H EGE luminescence; series mostly up to 57.1 µM; further: on the % scale 0 is the no-effect control and ±100 the full control effect; nearly all actives have a fitted effect of over 60% in size
Sequence of Cytochrome P450 2C19 (Homo sapiens) (P33261 whole entry, looked up): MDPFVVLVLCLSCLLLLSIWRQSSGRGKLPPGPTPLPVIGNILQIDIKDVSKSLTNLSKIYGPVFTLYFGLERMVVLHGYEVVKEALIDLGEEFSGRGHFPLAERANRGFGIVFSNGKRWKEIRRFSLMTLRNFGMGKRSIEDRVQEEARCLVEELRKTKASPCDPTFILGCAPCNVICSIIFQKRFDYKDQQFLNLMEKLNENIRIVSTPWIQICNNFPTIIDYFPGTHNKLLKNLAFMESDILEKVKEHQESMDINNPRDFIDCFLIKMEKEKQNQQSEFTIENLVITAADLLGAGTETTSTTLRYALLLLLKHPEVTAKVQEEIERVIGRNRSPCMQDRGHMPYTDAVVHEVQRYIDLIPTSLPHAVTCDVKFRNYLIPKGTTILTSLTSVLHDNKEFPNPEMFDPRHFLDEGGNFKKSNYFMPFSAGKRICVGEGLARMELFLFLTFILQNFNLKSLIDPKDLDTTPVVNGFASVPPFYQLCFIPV
How it was run: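 Signal comes from luciferase acting on luciferin released by CYP2C19-mediated hydroxylation of Luciferin-H EGE, 10uM (KM). Assay mix: 5nM enzyme, 50mM KPO4; 60 min at 37C with NADPH regeneration. Data normalized against 57uM ketoconazole.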

[16] = qHTS Assay for Identification of Small Molecule Agonists for Thrombopoietin (TPO) Signaling Pathway (AID 917); details: TPO signaling pathway reporter cells, agonist qHTS; series mostly up to 38.5 µM; further: on the % scale 0 is the no-effect control and ±100 the full control effect
How it was run: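 Stimulation at the TPO EC50 (26 pM final) was used to detect activators. Ba/F3 mouse cells bearing human TPO receptor and a luciferase reporter under the Glycoprotein IIb promoter were exposed to compounds for 24 hrs at 37 C.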

[17] = target: Muscarinic acetylcholine receptor M1 (Rattus norvegicus) (UniProt P08482); assay: qHTS Assay for Antagonists of Acetylcholine Muscarinic M1 Receptor: Kinetic Measurement of Intracellular Calcium Response (AID 943); details: M1-expressing cells, kinetic intracellular calcium fluorescence; series mostly up to 35.3 µM;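 further: Fluo-4 calcium signal as peak divided by basal fluorescence over 4 min; nearly all actives have a fitted effect of over 75% in size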
Sequence of Muscarinic acetylcholine receptor M1 (Rattus norvegicus) (P08482 whole entry, looked up): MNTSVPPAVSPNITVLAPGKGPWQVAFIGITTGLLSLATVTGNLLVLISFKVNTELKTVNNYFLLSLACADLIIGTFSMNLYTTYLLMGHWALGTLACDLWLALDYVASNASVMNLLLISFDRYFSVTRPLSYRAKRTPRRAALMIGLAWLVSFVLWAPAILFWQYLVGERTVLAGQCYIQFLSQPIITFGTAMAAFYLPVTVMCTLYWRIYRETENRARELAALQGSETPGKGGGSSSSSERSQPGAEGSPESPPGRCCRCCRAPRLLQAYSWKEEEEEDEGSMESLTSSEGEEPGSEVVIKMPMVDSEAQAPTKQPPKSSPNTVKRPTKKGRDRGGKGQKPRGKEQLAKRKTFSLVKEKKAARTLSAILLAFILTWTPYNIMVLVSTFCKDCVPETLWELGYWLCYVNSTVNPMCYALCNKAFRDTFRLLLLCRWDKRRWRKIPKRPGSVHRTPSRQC
How it was run: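 Antagonism is measured as inhibition of the carbachol-evoked calcium rise in CHO cells transfected with rat M1. Cells are dye-loaded, exposed to compound for 10 min, then stimulated with 100 nM carbachol (EC80).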

[18] = target: Muscarinic acetylcholine receptor M1 (Rattus norvegicus) (UniProt P08482); assay: qHTS Assay for Antagonists of Acetylcholine Muscarinic M1 Receptor: Measurement of IP-One Response (AID 944); details: CHO-M1 cells, IP-One HTRF, antagonist mode; series mostly up to 46.1 µM; further: nearly all actives have a fitted effect of over 75% in size
How it was run: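 Antagonist mode with rat M1 receptor transfected into CHO cells. Compound is added first for 10 min, carbachol at its EC80 follows for 30 min, and lysis reagents then allow TR-FRET detection of accumulated IP1.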

[19] = target: Pyruvate kinase (Leishmania mexicana) (UniProt Q27686); assay: qHTS Validation Assay for Inhibitors of Leishmania Mexicana Pyruvate Kinase (AID 945);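 further: 0% = DMSO only neutral control wells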; details: purified L. mexicana pyruvate kinase, enzyme activity, E451W mutant enzyme; series mostly up to 57.5 µM
How it was run: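 An endpoint luciferase assay: 0.2 nM LmPYK E451W turns over 0.5 mM PEP with 0.1 mM ADP for 1 h at room temperature, pH 7.2, before PKLight addition. Values are normalized to DMSO-only wells.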

[20] = target: Pyruvate kinase PKM (Homo sapiens) (UniProt P14618); assay: qHTS Assay for Activators of Human Muscle Pyruvate Kinase (AID 954; active means well fitted curve in the direction sought with a large enough effect, not every such curve was filed as active;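 further: 0% = uninhibited enzyme and -100% = no enzyme or full thiadiazolimine inhibition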); details: purified human muscle pyruvate kinase, luciferase-coupled luminescence, 1 h; series mostly up to 57.5 µM
Sequence of Pyruvate kinase PKM (Homo sapiens) (P14618 whole entry, looked up): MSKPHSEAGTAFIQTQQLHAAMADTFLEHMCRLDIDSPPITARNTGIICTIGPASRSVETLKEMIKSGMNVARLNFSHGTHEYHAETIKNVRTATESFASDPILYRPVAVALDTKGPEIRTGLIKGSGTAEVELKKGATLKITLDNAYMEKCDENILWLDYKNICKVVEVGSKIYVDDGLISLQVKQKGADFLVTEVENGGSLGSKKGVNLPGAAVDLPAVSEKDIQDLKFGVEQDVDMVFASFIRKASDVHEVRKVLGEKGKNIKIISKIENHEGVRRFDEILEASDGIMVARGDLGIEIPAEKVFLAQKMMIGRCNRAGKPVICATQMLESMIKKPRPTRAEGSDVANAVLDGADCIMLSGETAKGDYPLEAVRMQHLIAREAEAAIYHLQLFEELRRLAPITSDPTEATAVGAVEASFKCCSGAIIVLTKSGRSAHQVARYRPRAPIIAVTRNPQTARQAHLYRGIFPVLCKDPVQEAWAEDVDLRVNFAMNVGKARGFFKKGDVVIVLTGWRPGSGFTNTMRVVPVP
How it was run: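 ATP production by PKM2 detected via luciferase luminescence after 1 h room-temperature reaction (0.1 nM enzyme, PEP at Km 0.5 mM, ADP 0.1 mM, pH 7.2 imidazole buffer). Inhibition scaled to no-enzyme control; activation referenced to 0.3 nM enzyme wells.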

[21] = target: Alpha-galactosidase (Coffea arabica) (UniProt Q42656); assay: Counterscreen for Glucocerebrosidase Inhibitors: qHTS Assay for Coffee Bean alpha-Galactosidase at pH 4.5 (AID 957); details: purified coffee bean alpha-galactosidase, fluorogenic substrate; series mostly up to 76.9 µM;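 further: plate controls were enzyme alone for no effect and no enzyme for full effect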
Sequence of Alpha-galactosidase (Coffea arabica) (Q42656 whole entry, looked up): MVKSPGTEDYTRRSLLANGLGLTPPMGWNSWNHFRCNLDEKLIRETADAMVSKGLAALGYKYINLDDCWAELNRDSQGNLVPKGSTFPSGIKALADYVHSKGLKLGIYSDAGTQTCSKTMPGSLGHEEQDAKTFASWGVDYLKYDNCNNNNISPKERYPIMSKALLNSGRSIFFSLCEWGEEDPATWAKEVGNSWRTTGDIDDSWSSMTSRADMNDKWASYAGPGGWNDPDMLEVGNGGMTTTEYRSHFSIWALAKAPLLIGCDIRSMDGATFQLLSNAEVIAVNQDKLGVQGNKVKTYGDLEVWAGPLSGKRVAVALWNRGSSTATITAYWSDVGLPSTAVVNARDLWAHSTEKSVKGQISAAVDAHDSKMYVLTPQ
How it was run: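 Enzyme is added first (2 nM final), then compounds titrated from 0.7 nM to 77 uM, then 80 uM 4-methylumbelliferyl alpha-D-galactopyranoside; after 20 min at room temperature a pH 10 NaOH/glycine stop precedes fluorescence reading at 365/440 nm.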

[22] = target: Alpha-galactosidase A (Homo sapiens) (UniProt P06280); assay: Counterscreen for Glucocerebrosidase Inhibitors: qHTS Assay for Human alpha-Galactosidase at pH 4.5 (AID 992); details: purified enzyme, fluorogenic substrate; series mostly up to 76.9 µM; further: 0% is about no effect
How it was run: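 Fluorogenic 1536-well qHTS at pH 4.5 (citrate, Tween-20): 2 nM enzyme, 80 uM 4-MU-alpha-galactoside, 20 min room temperature, NaOH/glycine stop. Titration 0.7 nM to 77 uM, data normalized to no-enzyme and full-activity controls, Hill-fitted AC50.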

[23] = target: alpha-glucosidase (Oryza sativa, rice) (UniProt Q653V4); assay: Counterscreen for Glucocerebrosidase Inhibitors: qHTS Assay for Rice alpha-Glucosidase at pH 5.0 (AID 997); details: rice alpha-glucosidase enzyme activity; series mostly up to 76.9 µM;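 further: 0% = full activity with enzyme and -100% = basal without enzyme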
How it was run: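 Endpoint fluorogenic assay at pH 5.0: compounds (0.7 nM to 77 uM) titrated against 4 nM rice enzyme and 400 uM 4-MU-alpha-glucoside for 20 min at room temperature; NaOH/glycine stop, read ex 365/em 440 nm, Hill-fitted AC50.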

[24] = target: Alpha-galactosidase (Coffea arabica) (UniProt Q42656); assay: Counterscreen for Glucocerebrosidase Inhibitors: qHTS Assay for Coffee Bean alpha-Galactosidase at pH 5.9 (AID 998); details: coffee bean alpha-galactosidase enzyme assay; series mostly up to 76.9 µM;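 further: plate controls were uninhibited enzyme for no effect and no-enzyme basal signal for full effect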
How it was run: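 Enzyme 2 nM + cpd (0.7 nM–77 uM titration) + 4-MU-alpha-Gal 80 uM, pH 5.9 citrate/Tween-20, RT 20 min, NaOH/glycine stop pH 10, fluor 365/440. Normalized to no-enzyme and full-activity controls; Hill-fit AC50.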

[25] = target: Ubiquitin carboxyl-terminal hydrolase 1 (Homo sapiens) (UniProt O94782); assay: Inhibitors of USP1/UAF1: Pilot qHTS (AID 504865); details: purified USP1/UAF1, Ub-rhodamine cleavage fluorescence; series mostly up to 114 µM;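 further: rhodamine fluorescence freed from ubiquitin-rhodamine substrate followed over time; top concentration of the series differs between compounds; on the % scale 0 is the no-effect control and ±100 the full control effect; nearly all actives have a fitted effect of over 35% in size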
How it was run: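 USP1/UAF1 complex at 1 nM preincubated 15 min at room temperature with compound, then Ub-Rho substrate added at 150 nM final. Fluorescence (480/540 nm) read kinetically in 50 mM HEPES pH 7.8, 0.5 mM EDTA, 1 mM TCEP, 0.1 mg/ml BSA, 0.01% Tween-20.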

[26] = target: DNA dC->dU-editing enzyme APOBEC-3G (Homo sapiens) (UniProt Q9HC16); assay: qHTS for inhibitors of Vif-A3G interactions: Validation (AID 588379); details: Vif-A3G protein interaction assay; series mostly up to 46.1 µM; further: 0% is about no effect
How it was run: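 Yellow fluorescence (Ex 488, Em 500-530) of Vif-coexpressing HeLa A3G-eYFP cells, scanned by Acumen cytometer, reports blocked A3G degradation. Cells plated at 700/well overnight at 37 deg C before compound addition, then a further overnight compound incubation at 37 deg C.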

[27] = Primary qHTS for small molecule stabilizers of the endoplasmic reticulum resident proteome: Secreted ER Calcium Modulated Protein (SERCaMP) assay (AID 1508630); details: SH-SY5Y GLuc-SERCaMP (Gaussia luciferase released on ER calcium loss) secretion, thapsigargin, luminescence; series mostly up to 38.4 µM; further: on the % scale 0 is the no-effect control and ±100 the full control effect
How it was run: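 The SH-SY5Y reporter protocol was run at 3 concentrations up to 38.3 uM (primary) or 11 concentrations (follow-up): 16 h compound, 100 nM thapsigargin for 4 h, then extracellular luciferase luminescence.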

CCOC(=O)[C@]12C[C@@H]3OCCN(C(=O)N[C@@H]1c1ccccc1)[C@@H]32
inactive: outcome [1] | outcome [2] | outcome [3] | Potency [4] | outcome [5]

CCOC(=O)c1ncn2c1[C@H]1CCCN1C(=O)c1cc(OC)ccc1-2
inactive: activity change, negative = inhibition [6] 7.15% | outcome [7] | Potency [8] > 46 µM | outcome [9] | Potency [10] | outcome [11] | Potency [12] | Potency [13] | Potency [14] | Potency [15] | outcome [16] | Potency [17] | Potency [18] | outcome [19] | outcome [20] | outcome [21] | outcome [22] | outcome [23] | outcome [24] | Potency [25] | Potency [26] | Potency [27]

COC(=O)C1c2c(n(C)c3ccccc23)[C@H]2[C@@H](C)[C@H](OC)c3ccccc3[C@@H]12 (some centres undefined)
inactive: outcome [3] | outcome [5]

CCOC(=O)[C@]12C[C@]3(OC)CCN(C(=O)N[C@@H]1c1ccccc1)[C@@H]32
inactive: outcome [1] | outcome [2] | outcome [3] | Potency [4] | outcome [5]

C=C(C)C(=O)CP(=O)(OCC)OCC
inactive: outcome [1] | outcome [2] | outcome [3] | Potency [4] | outcome [5]
